Hit rate of the full screen: of about 2,100 compounds, about 670 (32%) were called active. Not shown: some 50% with an inconclusive outcome. Calls follow the shape of the dose curve; as a rule, active = well fitted inhibition curve with a large enough effect; inconclusive = small, poorly fitted or top-dose-only effect; inactive = no such curve, though single readings can be large or run the other way. This is one part of the list.
assay: CMV-Luciferase Counterscreen for Inhibitors of ATXN expression; conditions: HEK-293 CMV-luciferase reporter, luminescence, 24 h; series mostly up to 57.5 µM; activity change, negative = inhibition: at the top concentration; also: nearly all actives have a fitted effect of over 55% in size
Description: PI: Daniel Scoles Ph.D. University of Utah School of Medicine, Salt Lake City, Utah MLPCN Grant: NS073009 Spinocerebellar ataxia type 2 (SCA2) is a multisystem neurodegenerative disease caused by a dominantly acting mutation leading to expansion of a polyQ domain in the ataxin-2 protein (ATXN2). SCA2 patients develop progressive ataxia and later lose function in other neuronal systems. Prominent parkinsonian signs develop in some patients. Like many neurodegenerative disorders, no symptomatic or disease-modifying treatments are known. The primary objective of the proposed research is to identify compounds inhibiting ATXN2 expression and to test them for efficacy in SCA2 mouse models. We have developed a cell-based assay paired with an in vivo mouse model using identical luciferase expression constructs. This approach takes advantage of an ATXN2-luciferase transgene, with the luciferase gene flanked by the upstream and downstream portions of the ATXN2 gene. Here we describe a 5-7 dose quantitative high thoroughput screen (qHTS) for compounds lowering ATXN2 expression. We screened the NIH Molecular Libraries Small Molecule Repository (MLSMR) and NCGC's mechanistically annotated (MIPE) and drug repurposing (NPC) collections of compounds for lowering expression of an ATXN2-luciferase reporter in HEK-293 cells. The assay is a multiplexed cell viability assay to ensure target reduction in the absence of cytotoxicity. Secondary qHTS assays included a CMV-luciferase reporter expressed in HEK-293 cells as well as a biochemical assay using recombinant luciferase to detect inhibitors of the reporter enzyme. Compounds that inhibit ATXN2 expression but is not cytotoxic were selected for confirmatory and secondary screens.
PROTOCOL TABLE (as described by Inglese J, Shamu CE and Guy RK. 2007) SEQUENCE No. (e.g., 1, 2, 3, etc.); PARAMETER (e.g., Cells, Incubation, Reagent, etc.); VALUE; DESCRIPTION. 1; Cells; 4 uL; white, solid bottom, 1536-well Greiner assay plate. 2; Incubation; 2 hr; 37 degree C in 5% humidified CO2. 3; Compounds; 23 nL; Kalypsis pintool (Wako USA) equipped with a 1536-well pin head. 4; Incubation; 24 hr; 37 degree C in 5% humidfified CO2. 5; Reagent; 1 uL; Gly-Phe-7-Amino-4-trifluoromethylcoumarin. 6; Incubation; 30 min; 37 degree C in 5% humidfified CO2. 7; Detection; Fluorescence; Viewlux plate reader (PerkinElmer). 8; Reagent; 3 uL; SteadyGlo luciferase solution (Promega). 9; Incubation; 5 min; room temperature. 10; Detection; Luminescence; ViewLux plate reader (PerkinElmer). NOTES (numbers refer to Sequence numbers above) 1. HEK-293 cells expressing CMV-luciferase reporter (designated as SC cells) were suspended in phenol-red free DMEM and dispensed in assay plates using a Multidrop Combi dispenser (Thermo Fisher Scientific). 2. Assay plates were incubated. Evaporation was prevented by covering assay plates with metal lids containing holes to allow gas diffusion. 3. Compounds were added in a dose response manner with the final concentrations of 57, 11.4, 2.28, 0.46, 0.091, 0.018, 0.0037 uM. Vehicle-only plates, with DMSO being pin-transferred to columns 5-48, were inserted uniformly at the beginning and the end of each library to monitor and record any shifts in assay performance. 5. 125 uM Gly-Phe-7-Amino-4-trifluoromethylcoumarin (MP Biomedicals) working concentration was used at a final concentration of 25 uM. 7. To assess cell viability; the assay plates were read using the ViewLux high-throughput CCD imager (PerkinElmer), wherein single end-point fluorescence measurement was acquired (excitation 405/10; emission 540/25 nm). 8. Detection reagent SteadyGlo Luciferase (Promega) was added to the assay plate. 10. Luminescence is then measured on the ViewLux imager equipped with a clear emission filter using a 2 sec exposure. […]
% is scaled to controls: 0 for no effect and ±100 for the full control effect; potency is read from the fitted curve at half-maximal effect.

Row | Structure (SMILES) | Potency | activity change, negative = inhibition
1 | Cc1c2ccncc2c(C)c2c1[nH]c1ccccc12 | 5.01 µM (active) | –
2 | NC(Cc1ccc(F)cc1)c1csc(Nc2ccccn2)n1 (configuration not stated) | – | -4.04% (inactive)
3 | O=c1[nH]c2ccccc2n1C1CCN(C(CCc2ccccc2)c2nnnn2C2CCCC2)CC1 (configuration not stated) | 14.1 µM (active) | –
4 | CCOC(=O)c1c(N)n(CCN2CCCCC2)c2nc3ccccc3nc12 | – | -22.5% (inactive)
5 | CC(=O)OC1CC2(O)C3CCC4CC(O)CCC4(C)C3CCC2(C)C1C1=CC(=O)OC1 (configuration not stated) | – | -13.9% (inactive)
6 | N#Cc1cn(C2OC(CO)C(O)C2O)c2ncnc(N)c12 (configuration not stated) | – | -77.3% [at 11.4 µM] (inactive)
7 | C[C@@H]1C[C@@H]([C@H](O)CC2CC(=O)NC(=O)C2)C(=O)[C@@H](C)C1 | 2.82 µM (active) | –
8 | COc1ccc2c(c1)C(c1ccc(N(CCCl)CCCl)cc1)=NCC2 | 22.4 µM (active) | –
9 | COc1cccc(C(c2nnnn2-c2ccc3c(c2)OCCO3)N2CCC(n3c(=O)[nH]c4ccccc43)CC2)c1OC (configuration not stated) | 3.16 µM (active) | –
10 | Cc1ccc(N2C(=O)NC(=O)/C(=C/C=C/c3ccco3)C2=O)cc1 | – | 82.1% [at 11.4 µM] (inactive)
11 | CCC1CN2CCc3cc(OC)c(OC)cc3C2CC1CC1NCCc2c1[nH]c1ccc(O)cc21 (configuration not stated) | 0.0891 µM (active) | –
12 | CCCCN=C[C@]12CCC(O)CC1(O)CCC1[C@@H]2CC[C@]2(C)[C@H](C3C=CC(=O)O3)CCC12O (some centres not stated) | – | 12.4% (inactive)
13 | C[C@H]1C[C@@H](C)C(=O)[C@@H]([C@H](O)CC2CC(=O)NC(=O)C2)C1 | 0.282 µM (active) | –
14 | COC(=O)c1nc(-c2ccc3c(n2)C(=O)C(N)=C(OC)C3=O)c(N)c(-c2ccc(OC)c(OC)c2O)c1C | 14.1 µM (active) | –
15 | C[C@H]1CCC[C@H](O)CCCCCc2cc(O)cc(O)c2C(=O)O1 | – | 13.6% [at 11.4 µM] (inactive)
16 | C[C@H]1CCC[C@@H](O)CCC/C=C/c2cc(O)cc(O)c2C(=O)O1 | – | -23.1% [at 11.4 µM] (inactive)
17 | CCCCC(=O)N/N=C/c1c(O)n(CCC2=CCCCC2)c(=O)[nH]c1=O | 10 µM (active) | –
18 | CC(=O)O[C@H]1[C@H]2O[C@]23[C@@H]2CC[C@]4(O)C[C@@H](O)CC[C@]4(C)C2CC[C@]3(C)[C@H]1c1ccc(=O)oc1 (some centres not stated) | – | -18.3% [at 11.4 µM] (inactive)
19 | C1=NCCc2c1[nH]c1ccccc21 | – | 110% [at 11.4 µM] (inactive)
20 | C[C@]12CC[C@H](O)C[C@H]1CC[C@@H]1C2CC[C@]2(C)[C@@H](C3=CC(=O)OC3)[C@@H](O)C[C@]12O (some centres not stated) | – | -13.9% [at 11.4 µM] (inactive)
21 | CNC(=O)Nc1ccc(C(=O)N/N=C\C23CC[C@@H](O)CC2(O)CC[C@@H]2[C@@H]3CCC3(C)C(C4=CC(=O)OC4)CCC23O)cc1 (some centres not stated) | – | -18.2% (inactive)

Row | Structure (SMILES) | Potency | activity change, negative = inhibition
22 | CCC(C)(O)C(=O)OC1C(=O)OC2CC3C(C)=CC(=O)C(O)C3(C)C3C4(O)OCC23C1C(C)C4O (configuration not stated) | 0.316 µM (active) | –
23 | CC12CCC3C(CCC4(O)CC(O)CCC34C=NO)C1(O)CCC2C1=COC(=O)C1 (configuration not stated) | – | -13.2% (inactive)
24 | CCC(C)N1C(=O)/C(=C\c2cnc(N(C)C)nc2)C(=O)NC1=S (configuration not stated) | – | -6.13% (inactive)
25 | CCC(C)OC(=O)c1c(N)n(Cc2cccs2)c2nc3ccccc3nc12 (configuration not stated) | 17.8 µM (active) | –
26 | CC12CCC(O)CC1CCC1C2CCC2(C)C(C3=CC(=O)OC3)C(O)CC12O (configuration not stated) | – | 42.2% (inactive)
27 | COc1ccc(CC2NCC(O)C2OC(C)=O)cc1 (configuration not stated) | 0.316 µM (active) | –
28 | O=C(CSC1c2ccccc2-c2ccccc21)N/N=C/c1ccccc1O | 3.16 µM (active) | –
29 | COc1ccc(C[C@H]2NC[C@H](O)[C@H]2OC(C)=O)cc1 | 0.0631 µM (active) | –
30 | CC12CCC(O)CC1CCC1C2CCC2(C)C(C3=CC(=O)OC3)CCC12O (configuration not stated) | – | 9.59% (inactive)
31 | CCOC(=O)[C@]12Cc3ccsc3[C@H]1N(Cc1ccccc1)C(=O)c1ccccc12 | 3.16 µM (active) | –
32 | CCCCCCC(=O)N/N=C/c1c(O)n(CCc2ccccc2)c(=O)[nH]c1=O | 6.31 µM (active) | –
33 | CC(=O)OC1(C)CC(C)C(=O)C(C(O)CC2CC(=O)NC(=O)C2)C1 (configuration not stated) | 0.126 µM (active) | –
34 | O=C1NC2C(=CC(O)C(O)C2O)c2cc3c(cc21)OCO3 (configuration not stated) | 0.251 µM (active) | –
35 | COc1ccc(CC2C(=O)NC(C)C(=O)N(C)C3C(=O)N(C)C(Cc4ccc(O)c(c4)Oc4ccc(cc4)C3O)C(=O)NC(C)C(=O)NC(C)C(=O)N2C)cc1 (configuration not stated) | 0.891 µM (active) | –
36 | C[C@H]1[C@@H](OS(=O)(=O)O)C[C@@H]2C[C@H]([C@@H](O)c3cc(=O)[nH]c(=O)[nH]3)NC3=NC[C@H]1N32 | 14.1 µM (active) | –
37 | Cc1cccc(C)c1-n1nnnc1C(c1cc2ccccc2o1)N1CCC(n2c(=O)[nH]c3ccccc32)CC1 (configuration not stated) | 8.91 µM (active) | –
38 | COc1cccc2c1cc([N+](=O)[O-])c1c(C(=O)O)cc3c(c12)OCO3 | – | 6.44% (inactive)
39 | CC1CC(C)CC(C)C(O)C(C#N)=CC=CCC(C2CCCC2C(=O)O)OC(=O)CC(O)C(C)C1 (configuration not stated) | 0.316 µM (active) | –
40 | C[C@]12CC[C@H](O)C[C@H]1CC[C@@H]1[C@@H]2CC[C@]2(C)[C@@H](C3=CC(=O)OC3)CC[C@]12O | – | 6.94% (inactive)
41 | CC1OC(OC2C(O)CC(OC3C(O)CC(OC4CCC5(C)C(CCC6C5CCC5(C)C(C7=CC(=O)OC7)C(O)CC65O)C4)OC3C)OC2C)CC(O)C1O (configuration not stated) | – | -15% (inactive)
42 | COc1cc2c(cc1OC)C1C(=O)c3ccc4c(c3OC1CO2)CC(C(C)C)O4 (configuration not stated) | 0.794 µM (active) | –

Row | Structure (SMILES) | Potency | activity change, negative = inhibition
43 | Cc1ccc(-c2nc(N(C)C3CCN(C)CC3)c3ccccc3n2)cc1 | 17.8 µM (active) | –
44 | CCn1c(O)c(/C=N/NC(=O)c2ccccc2)c(=O)n(CC)c1=S | – | -28.6% (inactive)
45 | C[C@]12CCC3C(CCC4=CC(O)CC[C@@]43/C=N/O)C1(O)CCC2C1=CC(=O)OC1 (some centres not stated) | – | 7.54% (inactive)
46 | COC1C(O)C(C)OC(OC2CCC3(C)C(CCC4C3C(O)CC3(C)C(C5=CC(=O)OC5)CCC43O)C2)C1O (configuration not stated) | – | -8.96% (inactive)
47 | C=CCCC[C@@H]1OC(=O)CNC(=O)C([C@@H](C)CC)NC(=O)[C@@H]2CCCN2C(=O)C([C@@H](C)CC)OC(=O)[C@H](Cc2ccccc2)N(C)C(=O)[C@H](C(C)C)NC(=O)C1(C)C (some centres not stated) | 3.98 µM (active) | –
48 | c1ccc2sc(N3CCNCC3)nc2c1 | – | -25.2% (inactive)
49 | CCCCCOc1ccc(C)cc1CN(CCCl)CCCl | 15.8 µM (active) | –
50 | O=[N+]([O-])c1ccc(C(c2ccc([N+](=O)[O-])cc2)c2ccc([N+](=O)[O-])cc2)cc1 | 17.8 µM (active) | –
51 | CSCCC(c1nnnn1-c1c(C)cccc1C)N1CCC2(CC1)C(=O)NCN2c1ccccc1 (configuration not stated) | 28.2 µM (active) | –
52 | COC1C(O)C(C)OC(OC2C(Oc3cccc4c(O)c5c(=O)oc6ccc(C)c7c(=O)oc(c34)c5c67)OC(C)C(O)C2O)C1O (configuration not stated) | – | -15.7% [at 11.4 µM] (inactive)
53 | CC(C)CCn1c(N)c(C(=O)NCc2cccs2)c2nc3ccccc3nc21 | 14.1 µM (active) | –
54 | Clc1ccc2[nH]c3c(c2c1)CCNC3 | – | -18.6% [at 11.4 µM] (inactive)
55 | COc1ccc(CCNCc2ccc(F)cc2)cc1OC | – | -5.47% [at 11.4 µM] (inactive)
56 | COc1cc2nc(CN3CC=C(c4ccccc4)CC3)[nH]c(=O)c2cc1OC | – | 155% (inactive)
57 | CC[C@@]1(O)C(=O)OCc2c1cc1n(c2=O)Cc2cc3c(NC(=O)CN)cccc3nc2-1 | 0.0562 µM (active) | –
58 | COc1ccc(N=Cc2c(O)n(-c3ccc(C)cc3)c(=O)[nH]c2=O)cc1 | – | -14.8% (inactive)
59 | CCCCCCC(=O)N/N=C/c1c(O)n(CCCC)c(=S)[nH]c1=O | 12.6 µM (active) | –
60 | CC(C)(C)n1nnnc1C(CCc1ccccc1)N1CCC(n2c(=O)[nH]c3ccccc32)CC1 (configuration not stated) | 20 µM (active) | –
61 | C[C@@H]1O[C@@H](O[C@@H]2C=C3CC[C@@H]4C(CC[C@]5(C)[C@@H](c6ccc(=O)oc6)CC[C@]45O)[C@@]3(C)CC2)[C@H](O)[C@H](O)[C@H]1O (some centres not stated) | – | -13.5% (inactive)
62 | CCC1(OC(=O)CN)C(=O)OCc2c1cc1n(c2=O)Cc2cc3ccccc3nc2-1 (configuration not stated) | – | -43.6% [at 11.4 µM] (inactive)

Source: PubChem BioAssay AID1745847 (National Center for Advancing Translational Sciences (NCATS), 2022)
